Where a name gives a salt, the structure may show the parent alone.
Test system: MOLM14
Experiment: cell viability relative to vehicle control; higher = less cytotoxic
Conditions: 10 µM; SRSF2 genotype: SRSF2 P95H/wt
Summary of the method: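 Four leukaemia lines, as CRISPR-edited mutant clones and isogenic wild-type clones, were tested against Selleck bioactive, kinase and epigenetic probe libraries after removal of identity-inconsistent compounds. Cells were exposed to a single 10 µM dose for 48 h, and CellTiter-Glo luminescence was then read. Viability was calculated relative to the on-plate vehicle control.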

| SMILES | cell viability [%] |
| --- | --- |
| CCC[C@H](Nc1nc(-c2ccc(NC(=O)NCC)c(OC)c2)ncc1C)c1cccnc1 | 1.24 |
| O=C(O)CCc1ccc(NCc2cccc(Oc3ccccc3)c2)cc1 | 94.2 |
| NC(=O)N/N=C/c1ccc([N+](=O)[O-])o1 [Nitrofurazone (Nitrofural)] | 96.8 |
| Cc1cnc(C(=O)O)c[n+]1[O-] [Acipimox] | 98.8 |
| CS(=O)(=O)c1ccc(-c2cnc(N)c(C(=O)Nc3ccccc3)n2)cc1 | 109 |
| COCCOc1nc(-c2ccc(Cl)c(Cl)c2)n(-c2ccc(NC(=O)CCl)cc2)n1 [MI-2 (MALT1 inhibitor)] | 0.48 |
| O=C(O)C(S)=Cc1c[nH]c2ccc(F)cc12 | 85.2 |
| C[C@]1(O)C[C@@H](c2nc(-c3ccc4ccc(-c5ccccc5)nc4c3)c3c(N)nccn32)C1 [OSI-906 (Linsitinib)] | 72.2 |
| O=C(O)/C=C/c1ccc(O)cc1 [p-Coumaric Acid] | 107 |
| c1ccc(-c2ccc(C(c3ccccc3)n3ccnc3)cc2)cc1 (stereo not given) [Bifonazole] | 84.5 |
| Cc1cc(C)c(/C=C2\C(=O)Nc3ccccc32)[nH]1 [Semaxanib (SU5416)] | 20 |
| NC[C@@](O)(c1ccc(Cl)cc1)c1ccc(-c2cn[nH]c2)cc1 | 29.3 |
| COc1cc(/C=C/C(=O)CC(=O)/C=C/c2ccc(O)c(OC)c2)ccc1O [Curcumin] | 47.8 |
| Oc1ccc(-c2nc(-c3ccc(F)cc3)c(-c3ccncc3)[nH]2)cc1 | 97.9 |
| CCN(CC)CCOC(=O)C(c1ccccc1)c1ccccc1 [Adiphenine HCl] | 89 |
| C=C1[C@H](O)C[C@H]2[C@@H](/C=C(\C)C(=O)[C@@]3(O)C[C@H](C)[C@H](O)[C@@H]3[C@H]1O)C2(C)C | 99.8 |
| COc1cccc(C=NCCN=Cc2cccc(OC)c2[O-])c1[O-].[Cl-].[Mn+3] | 92.2 |
| c1ccc(CNc2nc(NCc3ccccc3)c3ccccc3n2)cc1 | 0.16 |
| CCCC1O[C@@H]2C[C@H]3[C@@H]4CCC5=CC(=O)C=C[C@]5(C)[C@H]4[C@@H](O)C[C@]3(C)[C@]2(C(=O)CO)O1 (stereo not given in full) [Budesonide] | 86.1 |
| Cc1[nH]c(/C=C2\C(=O)Nc3ccccc32)c(C)c1CCC(=O)O [Orantinib (TSU-68, SU6668)] | 82 |

| SMILES | cell viability [%] |
| --- | --- |
| CC(=O)Oc1cccc2ccccc12 [1-Naphthyl acetate] | 93.7 |
| CN1CCN(CCOc2cc(OC3CCOCC3)c3c(Nc4c(Cl)ccc5c4OCO5)ncnc3c2)CC1 [Saracatinib (AZD0530)] | 50.3 |
| CC[C@H]1OC(=O)[C@@](C)(F)C(=O)[C@H](C)[C@@H](O[C@@H]2O[C@H](C)C[C@H](N(C)C)[C@H]2O)[C@](C)(OC)C[C@@H](C)C(=O)[C@H](C)[C@H]2N(CCCCn3cc(-c4cccc(N)c4)nn3)C(=O)O[C@]12C [Solithromycin] | 89.4 |
| C[C@@H]1O[C@@H](O[C@H]2[C@H](Oc3cc(O)c(C(=O)CCc4ccc(O)cc4)c(O)c3)O[C@H](CO)[C@@H](O)[C@@H]2O)[C@H](O)[C@H](O)[C@H]1O [Naringin Dihydrochalcone (Naringin DC)] | 98.4 |
| O=C(Nc1c[nH]nc1-c1nc2ccc(CN3CCOCC3)cc2[nH]1)NC1CC1 | 1.54 |
| Nc1ccccc1NC(=O)c1ccc(CNc2nccc(-c3cccnc3)n2)cc1 [Mocetinostat (MGCD0103)] | 0.6 |
| COc1c2c(cc3oc(COC4OC(CO)C(O)C(O)C4O)cc(=O)c13)OC(C(C)(C)O)C2 (stereo not given) [Prim-o-glucosylcimifugin] | 88.3 |
| CN(CCOc1ccc(CC2SC(=O)NC2=O)cc1)c1ccccn1 (stereo not given) [Rosiglitazone (Avandia)] | 90 |
| CC(C)CC(=O)Nc1n[nH]c2c1CN(C(=O)C1CCN(C)CC1)C2(C)C | 2.48 |
| CC1(C)[C@@H](O[C@H]2O[C@H](C(=O)O)[C@@H](O)[C@H](O)[C@H]2O[C@@H]2O[C@H](C(=O)O)[C@@H](O)[C@H](O)[C@H]2O)CC[C@]2(C)[C@H]3C(=O)C=C4[C@@H]5C[C@@](C)(C(=O)O)CC[C@]5(C)CC[C@@]4(C)[C@]3(C)CC[C@@H]12 [Ammonium Glycyrrhizinate (AMGZ)] | 104 |
| CCC(=O)Nc1cccc(Oc2nc(Nc3ccc(N4CCN(C)CC4)cc3OC)ncc2Cl)c1 | 39.9 |
| C[C@]12CC[C@@H]3c4ccc(O)cc4CC[C@H]3[C@@H]1C[C@@H](O)[C@@H]2O [Estriol] | 101 |
| COC(=O)N[C@H](C(=O)N1CCC[C@H]1c1ncc(-c2ccc(-c3ccc(-c4cnc([C@@H]5CCCN5C(=O)[C@@H](NC(=O)OC)C(C)C)[nH]4)cc3)cc2)[nH]1)C(C)C [Daclatasvir Digydrochloride] | 67.7 |
| O=C(/C=C\n1cnc(-c2cc(C(F)(F)F)cc(C(F)(F)F)c2)n1)NNc1cnccn1 [Selinexor (KPT-330)] | 2.17 |
| C[C@@H]1O[C@@H](OC[C@H]2O[C@@H](Oc3c(-c4ccc(OCCO)c(OCCO)c4)oc4cc(OCCO)cc(O)c4c3=O)[C@H](O)[C@@H](O)[C@@H]2O)[C@H](O)[C@H](O)[C@H]1O [Troxerutin] | 86.3 |
| O=C1c2c(O)cc(O)cc2OC(c2ccc(O)c(O)c2)C1O (stereo not given) [Taxifolin (Dihydroquercetin)] | 100 |
| COc1cc2oc(-c3ccc(O)cc3)cc(=O)c2c(O)c1[C@@H]1O[C@H](CO)[C@@H](O)[C@H](O)[C@H]1O[C@@H]1O[C@H](CO)[C@@H](O)[C@H](O)[C@H]1O [Spinosin] | 106 |
| O=C(CCNC(=O)c1ccc(OC(F)(F)F)cc1)N[C@@H]1CCCc2ccccc21 | 93.7 |
| O=C1Nc2ccc(I)cc2C1=Cc1cc(Br)c(O)c(Br)c1 | 84.7 |
| NC(=O)/C(=C/n1cnc(-c2cc(C(F)(F)F)cc(C(F)(F)F)c2)n1)c1cncnc1 | 0.67 |

— the supplement of paper PMC10981050
